Data reported in PubChem BioAssay (EPA / NIEHS).
Inconclusive results are not listed. Active and inactive are the calls of the source. The calls were made as follows: active = hit-call score of the fitted dose curve at least 0.9, where 1 is the maximum; inconclusive = response in the unintended direction; inactive = score below 0.9.

target: rat Thyrotropin Releasing Hormone Receptor (TRH), Trhr (gene 25570) (UniProt Q01717); assay: NVS_GPCR_rTRH: NovaScreen (NVS) G Protein-Coupled Receptor Assay for rat Thyrotropin Releasing Hormone Receptor (TRH) (AID 2283329);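 also: hit means lower bound tracer signal versus DMSO baseline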
In short: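 Cell-free radioligand binding on rat forebrain membranes; bound tracer measured by filter-based scintillation counting 4 hours after dosing. Loss of signal versus DMSO baseline indicates displacement; primary screen at 25 uM in duplicate, actives then run in concentration series.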

rat Thyrotropin Releasing Hormone Receptor (TRH), Trhr (gene 25570), sequence (Q01717 whole entry, looked up): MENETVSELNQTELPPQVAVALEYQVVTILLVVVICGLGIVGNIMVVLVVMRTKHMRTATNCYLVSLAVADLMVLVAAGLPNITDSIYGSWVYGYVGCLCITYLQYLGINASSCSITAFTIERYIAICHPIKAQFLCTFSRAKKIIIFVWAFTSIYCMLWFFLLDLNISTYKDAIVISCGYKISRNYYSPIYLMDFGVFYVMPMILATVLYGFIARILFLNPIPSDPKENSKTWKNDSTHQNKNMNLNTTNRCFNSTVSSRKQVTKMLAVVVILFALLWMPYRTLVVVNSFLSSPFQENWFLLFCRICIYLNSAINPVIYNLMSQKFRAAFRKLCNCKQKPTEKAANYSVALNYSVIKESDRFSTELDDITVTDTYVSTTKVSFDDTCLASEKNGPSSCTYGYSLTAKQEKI

Compound	outcome
CCc1cnc(C2=NC(C)(C(C)C)C(=O)N2)c(C(=O)O)c1 (stereo unspecified)	inactive
CON=C(C(=O)OC)c1ccccc1CON=C(C)c1cccc(C(F)(F)F)c1	inactive
FC(F)C(F)(F)OCC(Cn1cncn1)c1ccc(Cl)cc1Cl (stereo unspecified)	inactive
C[Si](Cn1cncn1)(c1ccc(F)cc1)c1ccc(F)cc1	inactive
CCC(CC)Nc1c([N+](=O)[O-])cc(C)c(C)c1[N+](=O)[O-]	inactive
C#CC(C)(C)NC(=O)c1cc(Cl)cc(Cl)c1	inactive
CCC(=O)Nc1ccc(Cl)c(Cl)c1	inactive
CCOC(=O)CC(SP(=O)(OC)OC)C(=O)OCC (stereo unspecified)	inactive
CC(C1CC1)C(O)(Cn1cncn1)c1ccc(Cl)cc1 (stereo unspecified)	inactive
O=[N+]([O-])c1cc(C(F)(F)F)c(Cl)c([N+](=O)[O-])c1Nc1ncc(C(F)(F)F)cc1Cl	inactive
Nc1c(Cl)cc([N+](=O)[O-])cc1Cl	inactive

target: human Peripheral-type Benzodiazepine Receptor (PBR), TSPO (gene 706) (UniProt P30536); assay: NVS_MP_hPBR: NovaScreen (NVS) Membrane Protein Assay for human Peripheral-type Benzodiazepine Receptor (PBR) (AID 2283331);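 also: hits reduce radioligand binding relative to DMSO baseline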
In short: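 Scintillation counts of filter-bound radioligand served as read-out after 1 h chemical dosing of human colonic membrane preparations. Activity was scored as signal loss against DMSO; initial duplicates at 25 uM, confirmatory concentration series afterward.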

human Peripheral-type Benzodiazepine Receptor (PBR), TSPO (gene 706), sequence (P30536 whole entry, looked up): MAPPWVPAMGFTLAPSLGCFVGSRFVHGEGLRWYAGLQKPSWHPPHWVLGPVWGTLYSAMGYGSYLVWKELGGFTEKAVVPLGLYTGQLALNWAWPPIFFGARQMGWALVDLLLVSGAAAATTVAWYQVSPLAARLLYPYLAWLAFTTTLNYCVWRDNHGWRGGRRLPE

Compound	AC50	outcome
CNc1cnn(-c2cccc(C(F)(F)F)c2)c(=O)c1Cl	5.75 µM (active)	–
CCCOCC(=Nc1ccc(Cl)cc1C(F)(F)F)n1ccnc1	8.63 µM (active)	–
S=C1NCCN1	–	inactive
CC(C)[C@H](C(=O)O[C@H](C#N)c1cccc(Oc2ccccc2)c1)c1ccc(Cl)cc1	–	inactive
CON=C(C(=O)OC)c1ccccc1CON=C(C)c1cccc(C(F)(F)F)c1	1.06 µM (active)	–
FC(F)C(F)(F)OCC(Cn1cncn1)c1ccc(Cl)cc1Cl (stereo unspecified)	19.4 µM (active)	–
C[Si](Cn1cncn1)(c1ccc(F)cc1)c1ccc(F)cc1	25 µM (active)	–
CNC(=O)ON=C(C)SC	–	inactive
CCC(CC)Nc1c([N+](=O)[O-])cc(C)c(C)c1[N+](=O)[O-]	–	inactive
CCOP(=O)(OCC)Oc1cc(C)nc(C(C)C)n1	–	inactive
C#CC(C)(C)NC(=O)c1cc(Cl)cc(Cl)c1	1.47 µM (active)	–
CCC(=O)Nc1ccc(Cl)c(Cl)c1	15.6 µM (active)	–
CCOC(=O)CC(SP(=O)(OC)OC)C(=O)OCC (stereo unspecified)	–	inactive
CC(C1CC1)C(O)(Cn1cncn1)c1ccc(Cl)cc1 (stereo unspecified)	–	inactive
CCCCOC(=O)c1ccccc1C(=O)O	–	inactive
CCCSP(=O)(OCC)SCCC	17.7 µM (active)	–
COc1ccc(C(=CC(=O)N2CCOCC2)c2ccc(Cl)cc2)cc1OC	–	inactive
C=C(C)[C@H]1Cc2c(ccc3c2O[C@@H]2COc4cc(OC)c(OC)cc4[C@@H]2C3=O)O1	–	inactive
CCCCSP(=O)(SCCCC)SCCCC	17.9 µM (active)	–
Nc1c(Cl)cc([N+](=O)[O-])cc1Cl	–	inactive

target: human Androgen Receptor (AR), AR (gene 367) (UniProt P10275); assay: NVS_NR_hAR: NovaScreen (NVS) Nuclear Receptor Binding Assay for human Androgen Receptor (AR) (AID 2283332)
In short: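 Radioligand competitive binding, scintillation read-out, in cell-free extract from LnCAP, measured 20 h after dosing. Screened first in duplicate at 25 uM, then concentration series for actives; activity fitted against DMSO.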

human Androgen Receptor (AR), AR (gene 367), sequence (P10275 whole entry, looked up): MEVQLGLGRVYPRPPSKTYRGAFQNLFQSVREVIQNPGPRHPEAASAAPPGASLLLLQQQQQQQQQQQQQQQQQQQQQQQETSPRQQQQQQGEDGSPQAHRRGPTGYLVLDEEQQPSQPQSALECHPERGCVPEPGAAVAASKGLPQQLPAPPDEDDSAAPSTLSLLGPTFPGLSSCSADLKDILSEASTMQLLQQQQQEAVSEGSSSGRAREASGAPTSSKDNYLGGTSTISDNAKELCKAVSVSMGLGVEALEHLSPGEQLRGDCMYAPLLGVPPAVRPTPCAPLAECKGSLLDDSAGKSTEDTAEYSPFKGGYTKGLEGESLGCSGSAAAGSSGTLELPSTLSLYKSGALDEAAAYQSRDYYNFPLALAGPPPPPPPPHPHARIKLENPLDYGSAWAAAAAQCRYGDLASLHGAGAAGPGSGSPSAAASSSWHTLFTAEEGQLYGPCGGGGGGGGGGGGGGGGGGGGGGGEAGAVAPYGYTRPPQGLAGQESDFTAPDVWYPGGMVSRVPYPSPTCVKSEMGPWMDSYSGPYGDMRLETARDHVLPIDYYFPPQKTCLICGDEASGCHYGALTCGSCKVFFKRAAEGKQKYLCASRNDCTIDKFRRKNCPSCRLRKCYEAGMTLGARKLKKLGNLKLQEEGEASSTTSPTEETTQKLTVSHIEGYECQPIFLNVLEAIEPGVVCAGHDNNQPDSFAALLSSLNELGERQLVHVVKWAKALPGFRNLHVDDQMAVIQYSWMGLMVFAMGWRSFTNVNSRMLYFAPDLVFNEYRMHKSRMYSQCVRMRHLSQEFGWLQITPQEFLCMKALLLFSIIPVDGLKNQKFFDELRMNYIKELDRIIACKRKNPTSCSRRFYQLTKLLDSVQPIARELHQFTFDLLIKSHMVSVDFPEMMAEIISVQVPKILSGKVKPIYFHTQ

Compound	AC50	outcome
CCC(=O)Nc1ccc(Cl)c(Cl)c1	8.41 µM (active)	–
CCCSP(=O)(OCC)SCCC	–	inactive
COc1ccc(C(=CC(=O)N2CCOCC2)c2ccc(Cl)cc2)cc1OC	1.79 µM (active)	–
C=C(C)[C@H]1Cc2c(ccc3c2O[C@@H]2COc4cc(OC)c(OC)cc4[C@@H]2C3=O)O1	–	inactive

target: Voltage-gated inwardly rectifying potassium channel KCNH2 (Homo sapiens) (UniProt Q12809); assay: NVS_IC_hKhERGCh: NovaScreen (NVS) Ion Channel Assay for human Potassium Channel ERG (KhERGCh) (AID 2283333)
In short: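 Cell-free radioligand competition binding on hERG protein extracted from CHO cells, read by filter-based scintillation counting 0.75 h after dosing. Primary screen at 25 uM in duplicate, actives followed in concentration series. Signal loss fitted versus DMSO.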

Voltage-gated inwardly rectifying potassium channel KCNH2 (Homo sapiens), sequence (Q12809 whole entry, looked up): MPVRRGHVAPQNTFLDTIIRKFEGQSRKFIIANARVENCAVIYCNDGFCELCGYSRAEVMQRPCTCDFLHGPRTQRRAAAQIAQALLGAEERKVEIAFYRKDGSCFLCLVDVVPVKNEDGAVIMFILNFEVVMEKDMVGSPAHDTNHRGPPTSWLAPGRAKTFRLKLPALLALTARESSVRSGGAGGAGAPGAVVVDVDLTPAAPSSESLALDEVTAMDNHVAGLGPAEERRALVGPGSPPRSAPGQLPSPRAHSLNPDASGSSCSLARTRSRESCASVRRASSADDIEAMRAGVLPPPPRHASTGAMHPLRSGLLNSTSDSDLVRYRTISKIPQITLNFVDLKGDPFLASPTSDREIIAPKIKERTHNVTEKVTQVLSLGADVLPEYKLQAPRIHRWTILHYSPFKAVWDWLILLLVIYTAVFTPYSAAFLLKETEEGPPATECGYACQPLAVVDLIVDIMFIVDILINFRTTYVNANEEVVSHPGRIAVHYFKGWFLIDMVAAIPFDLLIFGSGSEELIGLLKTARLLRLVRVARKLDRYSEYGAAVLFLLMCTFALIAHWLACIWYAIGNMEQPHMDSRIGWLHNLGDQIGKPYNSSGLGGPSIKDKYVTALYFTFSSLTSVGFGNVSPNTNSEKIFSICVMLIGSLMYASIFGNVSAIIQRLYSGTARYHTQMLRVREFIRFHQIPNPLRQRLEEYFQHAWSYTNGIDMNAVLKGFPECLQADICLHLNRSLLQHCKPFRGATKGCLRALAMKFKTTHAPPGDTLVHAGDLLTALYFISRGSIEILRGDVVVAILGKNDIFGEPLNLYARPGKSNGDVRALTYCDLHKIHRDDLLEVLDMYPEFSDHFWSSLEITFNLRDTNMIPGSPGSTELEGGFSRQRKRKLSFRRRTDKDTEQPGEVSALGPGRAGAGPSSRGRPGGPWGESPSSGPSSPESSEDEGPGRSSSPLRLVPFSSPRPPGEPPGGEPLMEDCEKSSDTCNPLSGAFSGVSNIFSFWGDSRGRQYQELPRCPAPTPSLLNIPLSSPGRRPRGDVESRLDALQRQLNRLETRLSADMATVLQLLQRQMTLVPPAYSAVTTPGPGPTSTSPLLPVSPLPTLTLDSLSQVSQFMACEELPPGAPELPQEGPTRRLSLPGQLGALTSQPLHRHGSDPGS

Compound	outcome	AC50
CCCOCC(=Nc1ccc(Cl)cc1C(F)(F)F)n1ccnc1	inactive	–
FC(F)C(F)(F)OCC(Cn1cncn1)c1ccc(Cl)cc1Cl (stereo unspecified)	–	19.9 µM (active)
O=[N+]([O-])c1cc(C(F)(F)F)c(Cl)c([N+](=O)[O-])c1Nc1ncc(C(F)(F)F)cc1Cl	inactive	–
CCCCSP(=O)(SCCCC)SCCCC	inactive	–

target: rat Peripheral-type Benzodiazepine Receptor (PBR), Tspo (gene 24230) (UniProt P16257); assay: NVS_MP_rPBR: NovaScreen (NVS) Membrane Protein Assay for rat Peripheral-type Benzodiazepine Receptor (PBR) (AID 2283335)
In short: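 Rat kidney membranes; radioligand binding with displacement, filter-based scintillation counting, 1 h incubation. Primary screen in duplicate at 25 uM, actives followed in concentration series; loss of binding vs DMSO.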

rat Peripheral-type Benzodiazepine Receptor (PBR), Tspo (gene 24230), sequence (P16257 whole entry, looked up): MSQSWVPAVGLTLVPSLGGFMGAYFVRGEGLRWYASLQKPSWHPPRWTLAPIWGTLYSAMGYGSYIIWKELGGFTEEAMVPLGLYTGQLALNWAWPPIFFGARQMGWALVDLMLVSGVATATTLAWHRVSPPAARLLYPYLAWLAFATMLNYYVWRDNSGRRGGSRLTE

Compound	AC50	outcome
CNc1cnn(-c2cccc(C(F)(F)F)c2)c(=O)c1Cl	4.99 µM (active)	–
CCCOCC(=Nc1ccc(Cl)cc1C(F)(F)F)n1ccnc1	0.807 µM (active)	–
CON=C(C(=O)OC)c1ccccc1CON=C(C)c1cccc(C(F)(F)F)c1	0.612 µM (active)	–
FC(F)C(F)(F)OCC(Cn1cncn1)c1ccc(Cl)cc1Cl (stereo unspecified)	5.37 µM (active)	–
C[Si](Cn1cncn1)(c1ccc(F)cc1)c1ccc(F)cc1	–	inactive
CCC(CC)Nc1c([N+](=O)[O-])cc(C)c(C)c1[N+](=O)[O-]	–	inactive
C#CC(C)(C)NC(=O)c1cc(Cl)cc(Cl)c1	0.19 µM (active)	–
CCC(=O)Nc1ccc(Cl)c(Cl)c1	9.5 µM (active)	–
CCOC(=O)CC(SP(=O)(OC)OC)C(=O)OCC (stereo unspecified)	19.7 µM (active)	–
CCCSP(=O)(OCC)SCCC	11.5 µM (active)	–
COc1ccc(C(=CC(=O)N2CCOCC2)c2ccc(Cl)cc2)cc1OC	–	inactive
C=C(C)[C@H]1Cc2c(ccc3c2O[C@@H]2COc4cc(OC)c(OC)cc4[C@@H]2C3=O)O1	4.23 µM (active)	–
CCCCSP(=O)(SCCCC)SCCCC	3.75 µM (active)	–

tested on: not listed separately; assay: NVS_IC_rCaBTZCHL: NovaScreen (NVS) Ion Channel Assay for Calcium Channel, Type L, Benzothiazepine Site (CaBTZCHL) (AID 2283337)
In short: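 Scintillation counting of filter-bound radioligand gave the read-out, with reduced binding versus DMSO scored as activity. Membranes came from rat cortex and were read 1.5 h after compound addition. Chemicals were screened first in duplicate at 25 uM.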

Compound	outcome	AC50
CCCOCC(=Nc1ccc(Cl)cc1C(F)(F)F)n1ccnc1	inactive	–
FC(F)C(F)(F)OCC(Cn1cncn1)c1ccc(Cl)cc1Cl (stereo unspecified)	–	7.26 µM (active)
CSc1nnc(C(C)(C)C)c(=O)n1N	inactive	–
COc1ccc(C(=CC(=O)N2CCOCC2)c2ccc(Cl)cc2)cc1OC	inactive	–
